From the supplement of paper PMC4466140

B1: unnamed (peptide)
chain: NAGIRPKFILALNDE

These binders were tested against AgAbp1 (assay: SPOT peptide array binding signal intensity (averaged, normalized) (arbitrary units (background-subtracted, floor 0; scale differs between SH3 domains)); higher = stronger binding of the SH3 domain to the peptide).
Method in brief: (§1)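 Binding signal refers to normalized, background-subtracted spot intensity averaged over replicates, expressed in arbitrary units that differ between domains. GST-fused SH3 domains from four yeast species were incubated at 10 μg/ml overnight at 4°C on cellulose membranes of synthetic 15-mer peptides with cysteines replaced by serines. Bound protein was detected with anti-GST antibody, an HRP anti-mouse secondary and luminol, and quantified with Genespotter.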

| Binder | SPOT peptide array binding signal intensity |
| --- | --- |
| B1 | ≤ 0 |

What follows are binders tested against AgBbc1 in the same assay as above.
Method in brief: as §1

| Binder | SPOT peptide array binding signal intensity |
| --- | --- |
| B1 | 2.75 |

What follows are binders tested against AgBem1-D1 in the same assay as above.
Method in brief: as §1

| Binder | SPOT peptide array binding signal intensity |
| --- | --- |
| B1 | 11.5 |

What follows are binders tested against AgBzz1-D1 in the same assay as above.
Method in brief: as §1

| Binder | SPOT peptide array binding signal intensity |
| --- | --- |
| B1 | 44 |

What follows are binders tested against AgBzz1-D2 in the same assay as above.
Method in brief: as §1

| Binder | SPOT peptide array binding signal intensity |
| --- | --- |
| B1 | 77 |

What follows are binders tested against AgCyk3 in the same assay as above.
Method in brief: as §1

| Binder | SPOT peptide array binding signal intensity |
| --- | --- |
| B1 | 7 |

The binders below were run against AgFus1 in the same assay as above.
Method in brief: as §1

| Binder | SPOT peptide array binding signal intensity |
| --- | --- |
| B1 | 68 |

These binders were tested against AgHof1 in the same assay as above.
Method in brief: as §1

| Binder | SPOT peptide array binding signal intensity |
| --- | --- |
| B1 | 13.8 |

These binders were tested against AgHse1 in the same assay as above.
Method in brief: as §1

| Binder | SPOT peptide array binding signal intensity |
| --- | --- |
| B1 | 616 |

What follows are binders tested against AgLsb1 in the same assay as above.
Method in brief: as §1

| Binder | SPOT peptide array binding signal intensity |
| --- | --- |
| B1 | 2 |

What follows are binders tested against AgLsb4 in the same assay as above.
Method in brief: as §1

| Binder | SPOT peptide array binding signal intensity |
| --- | --- |
| B1 | 25 |

What follows are binders tested against AgMyo5 in the same assay as above.
Method in brief: as §1

| Binder | SPOT peptide array binding signal intensity |
| --- | --- |
| B1 | 1 |

What follows are binders tested against AgNbp2 in the same assay as above.
Method in brief: as §1

| Binder | SPOT peptide array binding signal intensity |
| --- | --- |
| B1 | 0.5 |

The binders below were run against AgRvs167 in the same assay as above.
Method in brief: as §1

| Binder | SPOT peptide array binding signal intensity |
| --- | --- |
| B1 | 2.33 |

These binders were tested against AgSho1 in the same assay as above.
Method in brief: as §1

| Binder | SPOT peptide array binding signal intensity |
| --- | --- |
| B1 | 9.5 |

What follows are binders tested against AgSla1-D1-D2 in the same assay as above.
Method in brief: as §1

| Binder | SPOT peptide array binding signal intensity |
| --- | --- |
| B1 | 3 |

What follows are binders tested against AgSla1-D3 in the same assay as above.
Method in brief: as §1

| Binder | SPOT peptide array binding signal intensity |
| --- | --- |
| B1 | 4 |

Each binder was assayed against CaAbp1-D1 in the same assay as above.
Method in brief: as §1

| Binder | SPOT peptide array binding signal intensity |
| --- | --- |
| B1 | ≤ 0 |

What follows are binders tested against CaAbp1-D2 in the same assay as above.
Method in brief: as §1

| Binder | SPOT peptide array binding signal intensity |
| --- | --- |
| B1 | ≤ 0 |

Each binder was assayed against CaBbc1 in the same assay as above.
Method in brief: as §1

| Binder | SPOT peptide array binding signal intensity |
| --- | --- |
| B1 | 1.5 |

These binders were tested against CaBem1-D1 in the same assay as above.
Method in brief: as §1

| Binder | SPOT peptide array binding signal intensity |
| --- | --- |
| B1 | 1 |

The binders below were run against CaBzz1-D1 in the same assay as above.
Method in brief: as §1

| Binder | SPOT peptide array binding signal intensity |
| --- | --- |
| B1 | 72 |

Each binder was assayed against CaBzz1-D2 in the same assay as above.
Method in brief: as §1

| Binder | SPOT peptide array binding signal intensity |
| --- | --- |
| B1 | 26.2 |

What follows are binders tested against CaCyk3 in the same assay as above.
Method in brief: as §1

| Binder | SPOT peptide array binding signal intensity |
| --- | --- |
| B1 | 2 |

Each binder was assayed against CaFus1 in the same assay as above.
Method in brief: as §1

| Binder | SPOT peptide array binding signal intensity |
| --- | --- |
| B1 | 1120 |

These binders were tested against CaHof1 in the same assay as above.
Method in brief: as §1

| Binder | SPOT peptide array binding signal intensity |
| --- | --- |
| B1 | 1 |

Each binder was assayed against CaHse1 in the same assay as above.
Method in brief: as §1

| Binder | SPOT peptide array binding signal intensity |
| --- | --- |
| B1 | 6.5 |

What follows are binders tested against CaLsb1 in the same assay as above.
Method in brief: as §1

| Binder | SPOT peptide array binding signal intensity |
| --- | --- |
| B1 | 1 |

The binders below were run against CaLsb4 in the same assay as above.
Method in brief: as §1

| Binder | SPOT peptide array binding signal intensity |
| --- | --- |
| B1 | ≤ 0 |

The binders below were run against CaMyo5 in the same assay as above.
Method in brief: as §1

| Binder | SPOT peptide array binding signal intensity |
| --- | --- |
| B1 | 27.2 |

Each binder was assayed against CaNbp2 in the same assay as above.
Method in brief: as §1

| Binder | SPOT peptide array binding signal intensity |
| --- | --- |
| B1 | 122 |

What follows are binders tested against CaRvs167 in the same assay as above.
Method in brief: as §1

| Binder | SPOT peptide array binding signal intensity |
| --- | --- |
| B1 | 1.17 |

What follows are binders tested against CaRvs167-3 in the same assay as above.
Method in brief: as §1

| Binder | SPOT peptide array binding signal intensity |
| --- | --- |
| B1 | 17 |

These binders were tested against CaSho1 in the same assay as above.
Method in brief: as §1

| Binder | SPOT peptide array binding signal intensity |
| --- | --- |
| B1 | 222 |

The binders below were run against CaSla1-D1-D2 in the same assay as above.
Method in brief: as §1

| Binder | SPOT peptide array binding signal intensity |
| --- | --- |
| B1 | ≤ 0 |

The binders below were run against CaSla1-D3 in the same assay as above.
Method in brief: as §1

| Binder | SPOT peptide array binding signal intensity |
| --- | --- |
| B1 | 10.8 |

What follows are binders tested against ScAbp1 in the same assay as above.
Method in brief: as §1

| Binder | SPOT peptide array binding signal intensity |
| --- | --- |
| B1 | ≤ 0 |

These binders were tested against ScBbc1 in the same assay as above.
Method in brief: as §1

| Binder | SPOT peptide array binding signal intensity |
| --- | --- |
| B1 | ≤ 0 |

What follows are binders tested against ScBem1-D1 in the same assay as above.
Method in brief: as §1

| Binder | SPOT peptide array binding signal intensity |
| --- | --- |
| B1 | 1 |

What follows are binders tested against ScBzz1-D1 in the same assay as above.
Method in brief: as §1

| Binder | SPOT peptide array binding signal intensity |
| --- | --- |
| B1 | 43 |

Each binder was assayed against ScBzz1-D2 in the same assay as above.
Method in brief: as §1

| Binder | SPOT peptide array binding signal intensity |
| --- | --- |
| B1 | 19 |

Each binder was assayed against ScCyk3 in the same assay as above.
Method in brief: as §1

| Binder | SPOT peptide array binding signal intensity |
| --- | --- |
| B1 | 54.5 |

What follows are binders tested against ScFus1 in the same assay as above.
Method in brief: as §1

| Binder | SPOT peptide array binding signal intensity |
| --- | --- |
| B1 | 159 |

What follows are binders tested against ScHof1 in the same assay as above.
Method in brief: as §1

| Binder | SPOT peptide array binding signal intensity |
| --- | --- |
| B1 | ≤ 0 |

Each binder was assayed against ScHse1 in the same assay as above.
Method in brief: as §1

| Binder | SPOT peptide array binding signal intensity |
| --- | --- |
| B1 | 628 |

These binders were tested against ScLsb1 in the same assay as above.
Method in brief: as §1

| Binder | SPOT peptide array binding signal intensity |
| --- | --- |
| B1 | 1.5 |

The binders below were run against ScLsb2 in the same assay as above.
Method in brief: as §1

| Binder | SPOT peptide array binding signal intensity |
| --- | --- |
| B1 | ≤ 0 |

What follows are binders tested against ScLsb3 in the same assay as above.
Method in brief: as §1

| Binder | SPOT peptide array binding signal intensity |
| --- | --- |
| B1 | ≤ 0 |

What follows are binders tested against ScLsb4 in the same assay as above.
Method in brief: as §1

| Binder | SPOT peptide array binding signal intensity |
| --- | --- |
| B1 | ≤ 0 |

What follows are binders tested against ScMyo3 in the same assay as above.
Method in brief: as §1

| Binder | SPOT peptide array binding signal intensity |
| --- | --- |
| B1 | 2.5 |

What follows are binders tested against ScMyo5 in the same assay as above.
Method in brief: as §1

| Binder | SPOT peptide array binding signal intensity |
| --- | --- |
| B1 | ≤ 0 |

What follows are binders tested against ScNbp2 in the same assay as above.
Method in brief: as §1

| Binder | SPOT peptide array binding signal intensity |
| --- | --- |
| B1 | 23.5 |

What follows are binders tested against ScPex13 in the same assay as above.
Method in brief: as §1

| Binder | SPOT peptide array binding signal intensity |
| --- | --- |
| B1 | ≤ 0 |

These binders were tested against ScRvs167 in the same assay as above.
Method in brief: as §1

| Binder | SPOT peptide array binding signal intensity |
| --- | --- |
| B1 | ≤ 0 |

The binders below were run against ScSho1 in the same assay as above.
Method in brief: as §1

| Binder | SPOT peptide array binding signal intensity |
| --- | --- |
| B1 | 158 |

These binders were tested against ScSla1-D1-D2 in the same assay as above.
Method in brief: as §1

| Binder | SPOT peptide array binding signal intensity |
| --- | --- |
| B1 | ≤ 0 |

The binders below were run against ScSla1-D3 in the same assay as above.
Method in brief: as §1

| Binder | SPOT peptide array binding signal intensity |
| --- | --- |
| B1 | 6.5 |

What follows are binders tested against SpAbp1-D1 in the same assay as above.
Method in brief: as §1

| Binder | SPOT peptide array binding signal intensity |
| --- | --- |
| B1 | ≤ 0 |

Each binder was assayed against SpBbc1 in the same assay as above.
Method in brief: as §1

| Binder | SPOT peptide array binding signal intensity |
| --- | --- |
| B1 | 4 |

These binders were tested against SpBzz1-D1 in the same assay as above.
Method in brief: as §1

| Binder | SPOT peptide array binding signal intensity |
| --- | --- |
| B1 | 201 |
